The record followed here is ChEMBL document CHEMBL3988442, “University of Dundee, Small-Polar-MMV Screening Library” (2021).

Hit rate of the full screen: of about 48,000 compounds, about 13,000 (27%) showed an effect of 50% or more. The list shows a part of the results.

The subject of the test is Wolbachia pipientis. The test is described as follows: Anti-Wolbachia Cell-Based Screen. To be noted: 5 µM. Also noted: scale not given: in the data most compounds retested in dose-response had high values. The class given is functional.
As to `Cc1ccc([C@@H]2CN(S(=O)(=O)C(C)C)C[C@H]2N(C)C)cc1`, the “Percent Effect” value came to 4.129%.

As for `Cc1nccc(CC2COCCN(c3cnccn3)C2)n1` (stereo not given), the “Percent Effect” value was determined as 114.6%.

In the case of `Cc1ccc(CN2CC[C@H]3[C@H]2CCN3S(C)(=O)=O)s1.O=C(O)C(F)(F)F`, the “Percent Effect” value was -3.604%. The value for `CN(C)C(=O)COCC1C[C@@H]2OCCN(Cc3ccco3)[C@H]2C1` (stereo not given in full) was -1.169%.

For the compound `Cc1nc2c(NC(CC(C)(C)C)c3cccnc3)ncnc2o1` (stereo not given), the “Percent Effect” value is listed as -3.479%. As for `CCCOCC1CCN(C(=O)Cn2cccc(C(F)(F)F)c2=O)C1` (stereo not given), the “Percent Effect” value turned out to be -13.09%. Regarding `Cc1cnn(CC2CCCN2c2ncnc3c2CCC3)c1` (stereo not given), the “Percent Effect” value was 7.449%.

As to `O=c1[nH]nc2c(S(=O)(=O)N3CCCC3)cccn12`, the “Percent Effect” value turned out to be 132.4%. The value for `CCN(CC)c1ncccc1CNC(=O)c1cc2nc(C)cc(C)n2n1` was -11.51%; that for `CCN(CC)C(=O)c1ccn(COc2ccccc2)n1` was -3.664%; that for `O=C(O)C(F)(F)F.c1cncc(N2CCOCC3(CCCN(c4nncs4)C3)C2)c1` (stereo not given) was -4.249%. For `CC(Oc1ccc(F)cc1F)C(=O)N1CCC2(CCCO2)CC1` (stereo not given), the “Percent Effect” value is reported as -4.107%. With `Cc1cnn(CC2CCCCN2C(=O)Cc2csc(C)n2)c1` (stereo not given), the “Percent Effect” value is 1.923%. As to `COc1cc(C)ccc1C(=O)N1CCC2(CCC(=O)N(C(C)C)C2)CC1`, the “Percent Effect” value is recorded as -6.21%. The value for `C[C@@H]1CN(C2CCN(c3ccccc3)CC2)CC[C@@]1(O)C1CCOCC1` was 103.2%; that for `CCCn1cnnc1-c1nc2c([nH]1)CC(c1ccc(Cl)cc1)CNC2=O` (stereo not given) was 14.47%. As for `NC(=O)c1cnc(NC(=O)CCc2ccco2)c(Cl)c1`, the “Percent Effect” value stood at -8.08%.

For `CN(C)C(=O)c1cn[nH]c1C1CCCN1Cc1cncn1C` (stereo not given), the “Percent Effect” value stood at 96.91%. For `Cc1cnn(CC2CCCN2Cc2nnc(C3CC3)n2C)c1` (stereo not given), the “Percent Effect” value was determined as 103.3%. Turning to `CNC(=O)[C@H]1CC[C@@H]2[C@@H](CCN2c2ncccn2)O1`, the “Percent Effect” value was determined as 0.107%. In the case of `CCSc1nsc(NC(=O)COc2ccc3c(c2)OCO3)n1`, the “Percent Effect” value turned out to be 106.2%. Consider `Cc1cnn(CCC(=O)N2CCCN(c3ncccc3C#N)CC2)c1`, for which the “Percent Effect” value is listed as 7.127%.

In the case of `COc1cccc(CN(C)Cc2nc3cc(C)ccc3[nH]2)c1O`, the “Percent Effect” value is listed as 1.617%. `Cn1cccc1C(=O)N1CCc2ncnc(N3CCOCC3)c2CC1`: the “Percent Effect” value was -2.151%. Regarding `COC(=O)c1cc(C(=O)N2CCc3ccc(F)cc3C2C)ccn1` (stereo not given), the “Percent Effect” value came to -4.117%. Regarding `CCCc1ccc(C(=O)N2CCn3c(nnc3C(C)C)C2)cc1`, the “Percent Effect” value turned out to be 1.679%. As to `CC(=O)N(CCC(=O)NC1(C#N)CCC1)Cc1ccccc1`, the “Percent Effect” value is on record as -20.67%. For `O=C(C1CC=CC1)N1Cc2nccn2CC(CN2CCCC2)C1` (stereo not given), the “Percent Effect” value is reported as 16.54%.

Consider `COc1ccc(CN(Cc2ccccn2)Cc2cncn2C)cc1.O=C(O)CC(O)(CC(=O)O)C(=O)O`, for which the “Percent Effect” value amounted to 130.6%.

Consider `COc1ncccc1CN1C[C@H]2C[C@@H](C(=O)NCC3CC3)N(C)[C@H]2C1.O=C(O)C(F)(F)F.O=C(O)C(F)(F)F.O=C(O)C(F)(F)F`, for which the “Percent Effect” value is on record as 107.4%. For `O=C(COC1CCCCC1)Nc1ccn(CCc2ccncc2)n1`, the “Percent Effect” value is reported as -1.367%.

For `Cn1nc(C(=O)NC2CCCCC2)cc1NC(=O)C1CC1`, the “Percent Effect” value is given as 0.3949%.

Consider `O=C(O)C(F)(F)F.O=S(=O)(c1cccs1)N1CC[C@H]2[C@H]1CCN2c1ncccn1`, for which the “Percent Effect” value was found to be -7.709%. On to `CNC(=O)C1(CCCc2ccncc2)CCCN1` (stereo not given), for which the “Percent Effect” value is -10.96%. For `COc1ccc(S(=O)(=O)N2C[C@@H]3CN(C)CCO[C@@H]3C2)cc1`, the “Percent Effect” value was determined as 104.2%. Turning to `Cl.O=C(NC[C@@]1(COc2cnccn2)C[C@@H](O)[C@@H](O)C1)C1CC1`, the “Percent Effect” value was -0.6559%. Turning to `CN(C)CCNC(=O)C1Cc2nc(-c3ccsc3)sc2N1CC1CC1.O=C(O)C(F)(F)F` (stereo not given), the “Percent Effect” value was determined as 106.6%. The value for `Cc1cc(NC(=O)CNC2CCCN(c3cccnn3)C2)on1` (stereo not given) was 92.8%; that for `COc1ccccc1CN1C(=O)O[C@@H]2CN(Cc3cccc(C)n3)C[C@@H]21` was 8.298%; that for `O=C(CCN1C[C@H]2CC[C@@H]1CN(c1ncccn1)C2)NCc1ccco1` was -5.213%.

For `CC(=O)Nc1ccsc1C(=O)Nc1cnc2n1CCCC2`, the “Percent Effect” value was 1.629%. As to `O=C1O[C@@H]2CN(Cc3cc4ccccc4o3)C[C@@H]2N1Cc1ccccn1`, the “Percent Effect” value amounted to 8.786%. `CCOCCCC(=O)N(C)C(c1cccc(F)c1)c1ccccn1` (stereo not given): the “Percent Effect” value was determined as 89.97%. Regarding `CN1CCN(C(=O)c2cnsn2)c2cc(F)ccc21`, the “Percent Effect” value turned out to be 151.8%. For the compound `CSCC(=O)N1CCc2[nH]nc(-c3ccc4c(c3)OCO4)c2C1`, the “Percent Effect” value turned out to be -14.59%. With `COCc1nc(N(C)C)ncc1C(=O)Nc1ccn(C)n1`, the “Percent Effect” value stood at 4.031%. `CC(C)CN1C[C@H]2CCN(c3ncccn3)CC[C@H]2S1(=O)=O.O=C(O)C(F)(F)F`: the “Percent Effect” value is -7.419%. As to `CC(C)COC(=O)N1CCCN(Cc2nnc(C(C)(C)C)o2)CC1`, the “Percent Effect” value is -7.056%. The value for `O=C(c1cccc2cc[nH]c12)N1CCC2(CCOC2)C1` (stereo not given) was -1.625%; that for `Cc1nc(CN(C)C(=O)Nc2cccc(COC(C)C)c2C)no1` was -7.168%; that for `CSCc1ccc(CNCCCN2CCOCC2)o1` was 3.399%. In the case of `O=C(CN1CCc2cncnc2C1)N1CCc2sccc2C1`, the “Percent Effect” value is reported as -26.01%. The value for `CCCOCC(=O)NS(=O)(=O)c1ccc2c(c1)OCCCO2` was -2.018%; that for `CN1CC(C(=O)NCc2ccc(OCc3cccnc3)cc2)CC1=O` (stereo not given) was -2.56%. Turning to `Cc1ccc(S(=O)(=O)NCC(C)C#N)cc1Br` (stereo not given), the “Percent Effect” value stood at -32.7%. For the compound `Cc1ccc2c(c1)C1(CCNCC1)CC2OCC1CC1` (stereo not given), the “Percent Effect” value was 7.08%. On to `Cc1cccc(C(=O)N2CCCN(Cc3cscn3)CC2)c1`, for which the “Percent Effect” value came out at 101.4%. The value for `C[S+]([O-])c1nncn1CC(=O)c1ccc(Cl)c(Cl)c1` (stereo not given) was 17.05%.

For `Cc1noc(NC(=O)c2ccc(Br)cc2)n1`, the “Percent Effect” value is 7.251%. For the compound `CC(NCc1ccc(OCC(N)=O)cc1)c1ccc(Cl)cc1Cl.Cl` (stereo not given), the “Percent Effect” value is -2.997%.

On to `CN(C)CCNC(=O)CNC(=O)N1CCc2c([nH]c3ccc(Cl)cc23)C1`, for which the “Percent Effect” value is 31.1%. As to `O=S(=O)(Cc1ccc(F)c(Cl)c1)NC(CO)c1ccco1` (stereo not given), the “Percent Effect” value amounted to -13.92%. The value for `CCOC[C@@H]1CC[C@H]2[C@H](CCN2C(=O)c2ccncc2F)O1` was 103.3%; that for `COc1ccc(CNc2nncs2)cc1F` was -12.2%. The value for `Cc1cc(-c2nccs2)nc(C2CCN(Cc3ccc(F)cc3)CC2)n1.Cl` was 104.7%; that for `CCS(=O)(=O)c1ccccc1C(=O)NCC1Cc2ccccc2O1` (stereo not given) was -9.446%.

For `O=C(NCCc1cccs1)[C@H]1CO[C@H]2CCN(C3CCC3)C[C@H]2C1.O=C(O)C(F)(F)F`, the “Percent Effect” value came out at 119.1%. Turning to `CNC(=O)c1cccc(CNC(C)c2cc(C)ccc2OC(F)F)c1` (stereo not given), the “Percent Effect” value is given as 2.562%. As to `CN(C)C(=O)N1CCC(C2C(=O)Nc3ccccc32)CC1` (stereo not given), the “Percent Effect” value stood at -38.16%. Turning to `O=C(O)c1cccn1-c1ccc2c(c1)OCCO2`, the “Percent Effect” value is listed as 96.33%. The value for `CCC(NCCn1cccn1)C(=O)Nc1cc(C)on1` (stereo not given) was -12.89%; that for `CCN(C(c1cccnc1)c1cc(C)cc(C)c1)S(C)(=O)=O` (stereo not given) was 1.72%; that for `c1ccc2c(c1)CN(c1ncnc3sc4c(c13)CCNC4)CCO2` was -13.02%. Take `CSCc1cccc(S(=O)(=O)N2CCC(C)CC2)c1`: the “Percent Effect” value turned out to be -3.451%. Regarding `CC(C(=O)NC1CC1)S(=O)(=O)Cc1csc(-c2cccs2)n1` (stereo not given), the “Percent Effect” value is recorded as -10.04%. The value for `CCC[C@H]1CN(Cc2ccc(N(C)C)nc2)C[C@@H]1NC(=O)CO` was -10.52%. The value for `CC(C)C[C@H](N)C(=O)N1CCSc2ccccc2C1.Cl` was 104.5%. `CCCN(C)c1ncc2c(n1)N(C)CCN(CC1CC1)C2=O`: the “Percent Effect” value came to 98.31%. As to `CCCN(Cc1cnn(C)c1)S(=O)(=O)c1ccc(F)c(C#N)c1`, the “Percent Effect” value is 88.2%.

Consider `CCC(C)NC(=O)c1nnn(-c2ccc(Br)cc2)n1` (stereo not given), for which the “Percent Effect” value is recorded as 110.8%. The value for `O=C(NC1COC2(CCN(CC3CCC3)CC2)C1)c1ccccn1.O=C(O)C(F)(F)F` (stereo not given) was 9.161%; that for `COCCN(C)Cc1ccc(OC)c(OC(F)F)c1` was -5.242%; that for `N#CCCN(C(=O)CN1CCCC1Cc1ccccc1)c1ccccc1` (stereo not given) was 14.76%. On to `O=C(c1cccnc1O)N1CCCN(c2cccnn2)CC1`, for which the “Percent Effect” value amounted to -5.126%. As for `CC(CO)CSc1ncnc2[nH]ncc12` (stereo not given), the “Percent Effect” value is reported as 8.493%. The value for `CN(Cc1ccsc1)C(=O)CN1CCOC(Cn2cncn2)C1` (stereo not given) was 122.3%. For the compound `CCC(Nc1nc(C)nc2c1cnn2C)c1ncnn1CC` (stereo not given), the “Percent Effect” value is 13.02%. For `O=C(CCc1ccc(F)cc1)NS(=O)(=O)c1ccc2c(c1)OCCO2`, the “Percent Effect” value amounted to -1.397%. Consider `CN(C)C(=O)N1C[C@H](Oc2ccccn2)[C@H]2OCCC[C@H]21.O=C(O)C(F)(F)F`, for which the “Percent Effect” value is on record as -8.316%. Take `COC(=O)c1cnc(C(=O)N(c2ccc(OC)c(F)c2)C(C)C)cn1`: the “Percent Effect” value is listed as -7.917%. As to `CNS(=O)(=O)c1ccc(CNC(=O)Nc2ccccn2)s1`, the “Percent Effect” value is -5.463%. As to `Cc1cc(NC2CCN(c3ccccc3)C2)n2ncnc2n1` (stereo not given), the “Percent Effect” value is -12.56%.

Consider `Fc1ccc(F)c(CN2CCC(c3cnccn3)CC2)c1`, for which the “Percent Effect” value came out at 76.33%. Consider `CC(Cn1cccn1)NC(=O)N1CCN(Cc2cccs2)CC1` (stereo not given), for which the “Percent Effect” value is listed as 7.648%.

For `CC(C)N1CCC(Nc2ccn(C)n2)C1=O` (stereo not given), the “Percent Effect” value was -18.51%. The value for `CCCN(c1ccccc1C(=O)O)S(=O)(=O)c1ccc2ccccc2c1` was -7.662%; that for `Cc1nc(CN2CCC3(CCCN(Cc4cnn(C)c4)C3)C2=O)cs1.O=C(O)C(F)(F)F.O=C(O)C(F)(F)F` (stereo not given) was 12.7%.

`CSc1ccc(OCCN2CCC(n3cncn3)CC2)cc1`: the “Percent Effect” value was 98.24%. On to `Nc1cccc(-c2cccc3ccnn23)n1`, for which the “Percent Effect” value turned out to be 9.414%.

Regarding `Cc1nc(CN2CCN(C(=O)COCc3ccccc3)CC2)no1`, the “Percent Effect” value is 3.654%. For the compound `CC(=O)Nc1cccc(C(=O)N(C)C(C)Cc2cc(C)ccn2)c1` (stereo not given), the “Percent Effect” value is reported as 4.881%. For `CCCC(C(=O)NC1CCN(S(C)(=O)=O)CC1)c1ccccc1` (stereo not given), the “Percent Effect” value was -7.418%.

With `COCCc1noc(-c2cn(CCc3ccccc3)nn2)n1`, the “Percent Effect” value is -16.95%. With `CCN1CCOCC12CCN(C(=O)Cc1cccs1)CC2.O=C(O)C(F)(F)F`, the “Percent Effect” value is 0.8444%. In the case of `O=C(NC1CCCC1)c1nc2c(o1)CN(CCO)C2`, the “Percent Effect” value worked out at 4.983%.
